# Measurements from ChEMBL document CHEMBL4513139, “CO-ADD screening of University of Strathclyde (UK) compounds”.
# Results with a measured potency or affinity are listed apart.
# Tests used:
# Staphylococcus aureus = settings: Concentration 32 ug.mL-1; ASSAY_TEST Inhibition of Bacterial Growth; detection method Absorption (OD600); MEDIA CAMHB; plate type 384well; NBS; CORNING #3640; time 18 hr
# Escherichia coli = settings: Concentration 32 ug.mL-1; ASSAY_TEST Inhibition of Bacterial Growth; detection method Absorption (OD600); MEDIA CAMHB; plate type 384well; NBS; CORNING #3640; time 18 hr
compound,measurement,setting,value
CCOP(=O)(OCC)C(Cc1cn(Cc2cnc(C)nc2N)nn1)C(=O)O.O=C(O)C(F)(F)F (configuration not stated),Inhibition,Staphylococcus aureus,18.42%
same,Inhibition,Escherichia coli,-15.56%
